This is part of a sample that, as a whole, favours compounds with a hit. Of some 83,000 tested, about 20% had one in any assay.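 Cell lines were cultured in 96-well plates, exposed to a single compound concentration, and assessed for percent growth 48 hours later.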 A number with no mark means an inactive call. Active and inactive are the calls of the source. Rule for the calls: active = growth percent below 10; inactive = the rest.
system: CAKI-1 renal; test: NCI-60 one-dose screen, 48 h (100 = growth as untreated, 0 = no growth, -100 = all killed); settings: 10 µM unless noted

Row | Structure (SMILES) | growth
1 | CN1CCN(Cc2ccc(NC(=O)c3cncc(C#Cc4cnc5ccc(N6CCN(C)CC6)nn45)c3)cc2C(F)(F)F)CC1 | -95.3% (active)
2 | O=C(O)c1cn(C2CC2)c2cc(N3CCN(C(=O)CN4C(=O)CSC4=O)CC3)c(F)cc2c1=O | 76.2%
3 | NC/C(=C/F)COc1ccc2nc(NCc3cccnc3)oc2c1 | 69.8%
4 | C=C(C)[C@@H]1CC[C@]2(C(=O)NCCCCCN(CCC#N)CCC#N)CC[C@]3(C)[C@H](CC[C@@H]4[C@@]5(C)CCC(=O)C(C)(C)[C@@H]5CC[C@]43C)[C@@H]12 | 61.1%
5 | CCCCNNC(=O)c1ccc(-c2cccc(F)c2F)cc1 | 30.9%
6 | C#Cc1ccc(C(=O)NCc2ccc(/C=C/C(=O)c3nccn3C)cc2)cc1 | 43.2%
7 | COc1ccc(/C(N)=N/C(N)=N/c2nc3ccccc3s2)cc1 | 40%
8 | O=C(CN1CCN(c2cc(=O)[nH]c3ccc(F)cc23)CC1)Nc1ccc(Cl)cc1 | 72.6%
9 | Cc1ccc(-n2cc(/C=C/C(=O)c3ccc(O)cc3)c(-c3ccc(S(C)(=O)=O)cc3)n2)cc1 | 73.4%
10 | O=S(=O)(NCCCNc1nccc(-c2[nH]c(-c3ccccc3)nc2-c2ccc(Cl)c(O)c2)n1)c1cccc(F)c1 | 56.1%
11 | Cc1cc(-c2ccc(Cl)cc2)n(Cc2nnc(SCC(=O)Nc3ccc(S(N)(=O)=O)cc3)n2C2CCCCC2)n1 | 99.4%
12 | Oc1cccc2ccc(-c3nnc(SCc4ccc(O)c5ncccc45)n3-c3ccccc3)nc12 | 18.1%
13 | Cc1ccc(-c2nn(-c3ccccc3)cc2/C=C/C(=O)c2ccc(NC(=O)CCCCCCC(=O)NO)cc2)cc1 | 58.1%
14 | CC(C)(C)c1ccc(C(=O)Nc2sc3c(c2C(N)=O)CCC(O)C3)cc1 (stereo not drawn) | 5.67% (active)
15 | O=C(Nc1ccc2c(ccn2Cc2ccccn2)c1)c1ccnnc1 | 65.9%
16 | CC(C)(C)c1ccc(C(=O)Nc2sc3c(c2C(N)=O)CC/C(=N\O)C3)cc1 | 12.7%
17 | NC(N)=Nc1ccc(Oc2cccc(Nc3ccc(Cl)cc3)c2)cn1 | 27.3%
18 | CCc1cccc(NC(=O)CNc2cc(S(=O)(=O)N(C)C)cc(C)c2C)c1 | 50.5%
19 | COc1ccc(N2C(=O)c3cc(Cl)ccc3NC2SCc2ccccc2)cc1 (stereo not drawn) | 81.8%

Row | Structure (SMILES) | growth
20 | O=C(CN1CCN(c2cc(=O)n(-c3ccccc3)c3ccccc23)CC1)Nc1nc(-c2ccc(Cl)cc2)cs1 | 49.6%
21 | COc1ccc(C2c3sc4c(C)cccc4c3Oc3nc(CC(=O)Nc4ccccc4)[nH]c(=O)c32)cc1 (stereo not drawn) | 46%
22 | O=C(/C=C/c1ccc(F)cc1)c1ccc(O)cc1 | 87%
23 | Cn1ccnc1C(=O)/C=C/c1ccc(NC(=O)c2c(F)c(F)c(F)c(F)c2F)cc1 | 107%
24 | Nc1cc(-c2c[nH]c3ccc(Br)cc23)nc2cc(-c3c[nH]c4ccc(Br)cc34)nn12 | 21.1%
25 | C#CCC#CCN1CCC[C@H]1C(=O)NCC(=O)OC | 102%
26 | COc1cc(/C=C/C(=O)c2ccc(NC(=O)CSc3nnc(-c4ccc(-c5nc6ccc(Cl)cc6[nH]5)cc4)o3)cc2)cc(OC)c1OC | 91.2%
27 | Oc1cccc2ccc(-c3nnc(SCc4ccc(O)c5ncccc45)o3)nc12 | 8.28% (active)
28 | NS(=O)(=O)c1ccc(Nc2nc(SCc3ccccc3)nc3ccccc23)cc1 | 49.1%
29 | O=C1[C@@H]2Cc3c([nH]c4ccccc34)[C@H](c3c(Cl)cccc3Cl)N2C(=O)CN1C1CCN(CC2CCCCC2)CC1 | 76.7%
30 | NS(=O)(=O)c1ccc(Nc2nc(N/N=C/c3c[nH]c4ccccc34)nc(Nc3ccccc3)n2)cc1 | 53.9%
31 | N#Cc1c(-c2cccs2)cc(-c2cnccn2)nc1SCC(=O)Nc1ccc(Br)cc1 | 64.4%
32 | COc1ccc(Cn2cc3c(c2-c2cc(OC)c(OC)c(OC)c2)CCc2c(CN4CCOCC4)noc2-3)cc1 | 44.6%
33 | C=CCn1c(SCC(=O)Nc2ccc(C(=O)/C=C/c3ccc(C)cc3)cc2)nnc1-c1c[nH]c2ccccc12 | 85.4%
34 | COc1ccccc1C(=O)Nc1cccc2c1C(=O)C(=O)C=C2 | 76.4%
35 | COc1cc(-c2nn(C(C)(C)C)cc2-c2ccnc(NCCCNS(=O)(=O)c3ccc(Cl)cc3)n2)ccc1Cl | 17.7%
36 | CCc1cccc2c3c(sc12)C(c1ccc(Cl)cc1)C(C#N)=C(/N=C/c1ccc(Cl)cc1)O3 (stereo not drawn) | 37.5%
37 | C=C(C=O)[C@@H]1CC[C@]2(COC(C)=O)CC[C@]3(C)C(CC[C@@H]4[C@@]5(C)CC[C@H](OC(C)=O)C(C)(C)[C@@H]5CC[C@]43C)[C@@H]12 (stereo partly drawn) | -14.9% (active)
38 | COc1ccccc1N1CCN(C2=CC(=O)C(C)=C(C)C2=O)CC1 | 104%

Source: PubChem BioAssay (NCI)
